The list is not random: actives were taken first. Their share in the collection is about 3.9%.
3CLpro inhibitor – SARS-CoV 3CLpro protease inhibitors, primary screen, biochemical, quenched FRET; Replicase polyprotein 1ab (Severe acute respiratory syndrome coronavirus), P0C6X7; recombinant SARS-CoV 3CLpro, quenched FRET peptide cleavage; inhibition, % at 6 µM; 0.14% of 290,000 active; AID 1706, 2009; in the data active = inhibition above about 12%
CCHFV vOTU inh – CCHFV vOTU protease inhibitors, primary screen, biochemical, Pep-AMC substrate, fluorescence. Crimean-Congo hemorrhagic fever virus L polyprotein viral ovarian tumor (vOTU) protease …. inhibition, % at 11.5 µM. 0.55% of 370,000 active. AID 651958, 2012; in the data active = inhibition above about 30%; also: 0% = vehicle wells with enzyme and 100% = no enzyme wells
BoNT A protease – BoNT/A light chain protease inhibitors, primary screen, biochemical, flow cytometry, MLPCN library; Botulinum neurotoxin type A light chain protease (Clostridium botulinum A str. ATCC 3502); multiplex microsphere protease substrate cleavage; inhibition, % at 10 µM; 0.17% of 360,000 active; AID 588499, 2011; also: plate controls were buffer without enzyme for full effect and enzyme alone for no effect
Bead autofluor – counter-screen for toxin protease inhibitors: compound fluorescence; compound autofluorescence counterscreen, microsphere flow cytometry; hits give high values; fluorescence intensity (no concentration beside the values); 3.1% of 360,000 active; in the data active = fluorescence intensity above about 16000; inconclusive = no clear call, values can overlap the other calls
Anthrax LF prot – Bacillus anthracis LF protease inhibitors, primary screen, biochemical, multiplex microsphere, MLPCN library. Lethal factor (Bacillus anthracis), P15917. multiplex microsphere protease cleavage assay. inhibition, % at 10 µM. 0.12% of 360,000 active. AID 588501, 2011; also: plate controls were buffer without enzyme for full effect and enzyme alone for no effect
BoNT-F LC inh – BoNT/F light chain protease inhibitors, primary screen, biochemical, flow cytometry, MLPCN library; Botulinum neurotoxin type F light chain protease (Clostridium botulinum); Multiplex microsphere protease cleavage assay; inhibition, % at 10 µM; 0.22% of 360,000 active; in the data active = inhibition above about 35%, passing the limit was not always enough; inconclusive = no clear call, values can overlap the other calls; also: plate controls were buffer without enzyme for full effect and enzyme alone for no effect
Starred values were filed as active, the others as inactive; ? = inconclusive; · = no result shown. Rule as the data show it, unless noted: active = inhibition above about 30%; inconclusive = no clear call, values can overlap the other calls; inactive = below that.

SMILES	3CLpro inhibitor	CCHFV vOTU inh	BoNT A protease	Bead autofluor	Anthrax LF prot	BoNT-F LC inh
CCN(CCNC(=O)[C@H]1C=C(OC)C(=O)C[C@H](c2ccccc2)[C@H]1C)C(C)=O	·	1.0	·	·	·	·
CCOC(=O)c1ccc(NC(=S)N2CCN(S(C)(=O)=O)CC2)cc1	-4.1	-1.6	-0.6	16800*	-3.0	-1.4
Cc1cccc(OCC(=O)NNC(=O)c2cc(S(=O)(=O)N(C)C)ccc2N2CCCC2)c1	·	-2.8	2.4	9016	-1.3	-1.7
CCCCNC(=O)C1CCN(C(=O)Nc2ccc(C)cc2)CC1	-0.4	-3.6	-0.4	6543	-8.8	2.0
Cc1ccc(-c2nnn(CC(=O)N(CC(=O)NC3CCCC3)c3cnc4ccccc4c3)n2)o1	2.5	-7.8	1.4	20315*	-1.2	-0.1
OCCNc1nc2ccc(Cl)cc2[nH]1	0.7	·	4.2	22121*	-0.5	4.1
CCC(C(=O)Nc1cccnc1)c1ccccc1 (stereo not given)	5.8	6.5	2.9	3250	-13.2	-6.7
Cc1ccccc1NC(=O)c1ccccc1N(C)S(=O)(=O)c1ccccc1	·	-4.8	·	·	·	·
Cc1ccc(N2CN=c3s/c(=C\c4ccccn4)c(=O)n3C2)cc1	5.8	-2.0	?	18880*	1.3	3.7
O=C1c2cnc3nc(SCc4cccc(Cl)c4)nn3c2CC2c3ccccc3CCN12 (stereo not given)	-2.4	-5.9	-0.4	21140*	0.4	-1.2
CC(C)(C)NC(=O)CN(Cc1cccs1)C(=O)C1COc2ccccc2O1 (stereo not given)	-5.6	5.3	-0.7	23568*	0.1	-1.3
C=CCn1c(O)c(C(CC)=Nc2ccc3c(c2)CCC3)c(=O)[nH]c1=O	1.7	-3.6	0.0	5948	0.4	2.1
COc1cccc(N2CCN(CC(=O)NCc3ccccc3C)CC2)c1	·	-1.4	·	·	·	·
C=CCSc1nc2c(cc1C#N)CCC2	-5.0	-0.2	?	21788*	-5.9	6.9
Cn1c(-c2ccc(C(C)(C)C)cc2)n[nH]c1=S	-2.4	0.0	0.6	2801	1.4	-1.6
Cc1ccccc1NC(=O)CSc1nc(N)c(C#N)cc1C#N	5.1	3.7	0.0	16586*	-2.1	0.0
COc1ccc(Cc2ccc(OC)c(N)c2)cc1N	1.2	3.7	2.4	6260	-2.5	10.8
COc1ccc(C(=O)Nc2cc(C(C)=O)c(C)oc2=O)cc1	-1.1	-14.5	0.2	4373	-14.4	0.3
CCN(CC)S(=O)(=O)c1ccc(-c2nnc(SCC(C)=O)o2)cc1	-0.7	2.5	-0.7	16485*	1.3	-4.6
O=S(=O)(CCc1ccncc1)c1ccc(Cl)cc1	3.0	17.0	1.1	4057	-16.2	-8.9
O=C(O)c1cccc(CN2C(=O)c3ccccc3C2=O)c1	-0.5	9.3	-1.6	3183	5.5	3.4
Cc1nnc2n(-c3ccccc3)c(=O)c3c4c(sc3n12)CC(C)CC4 (stereo not given)	-4.3	-4.0	2.6	18626*	2.7	1.5
CCOC(=O)C1=C(C)N=C2SC(C(=O)OC)=CC(=O)N2C1c1ccc(F)cc1 (stereo not given)	-1.2	2.0	-0.2	8359	-1.1	-15.8
CC(C)C[C@@H](CO)N(Cc1ccccc1)S(=O)(=O)N(Cc1ccccc1)[C@H](CO)CC(C)C	·	·	-0.3	4046	-4.4	-2.6
Cc1cc(C)n(-c2nnc(C)n2/N=C/c2ccccc2F)n1	4.2	7.5	-0.4	22946*	-0.8	2.2
CC(C)C(=O)Nc1nnn(C)n1	-0.1	4.7	1.2	22504*	-1.9	1.4
Cc1cccc(C(=O)OC(C)C(=O)Nc2ccc(S(=O)(=O)Nc3ncccn3)cc2)c1C (stereo not given)	·	-4.5	0.1	3856	0.9	0.9
O=S(=O)(NCc1ccccc1)c1cccc(S(=O)(=O)N2CCOCC2)c1	4.7	4.1	2.3	21829*	-0.8	3.6

Source: PubChem (several laboratories)
